Source: PubChem (University of Kansas High Throughput Screening Laboratory)
The sample as a whole holds a higher share of hits than the screen did.
mHTT-CaM PPI inh = mutant huntingtin-calmodulin interaction inhibitors – biochemical, AlphaScreen, primary screen. AID 1671202, 2021. P42858. AlphaScreen His-mHTT/GST-CaM binding, luminescence. actives 3.6% (n = 190,000). inhibition, % at 15 µM
Target sequence (P42858 whole entry, looked up, change not shown): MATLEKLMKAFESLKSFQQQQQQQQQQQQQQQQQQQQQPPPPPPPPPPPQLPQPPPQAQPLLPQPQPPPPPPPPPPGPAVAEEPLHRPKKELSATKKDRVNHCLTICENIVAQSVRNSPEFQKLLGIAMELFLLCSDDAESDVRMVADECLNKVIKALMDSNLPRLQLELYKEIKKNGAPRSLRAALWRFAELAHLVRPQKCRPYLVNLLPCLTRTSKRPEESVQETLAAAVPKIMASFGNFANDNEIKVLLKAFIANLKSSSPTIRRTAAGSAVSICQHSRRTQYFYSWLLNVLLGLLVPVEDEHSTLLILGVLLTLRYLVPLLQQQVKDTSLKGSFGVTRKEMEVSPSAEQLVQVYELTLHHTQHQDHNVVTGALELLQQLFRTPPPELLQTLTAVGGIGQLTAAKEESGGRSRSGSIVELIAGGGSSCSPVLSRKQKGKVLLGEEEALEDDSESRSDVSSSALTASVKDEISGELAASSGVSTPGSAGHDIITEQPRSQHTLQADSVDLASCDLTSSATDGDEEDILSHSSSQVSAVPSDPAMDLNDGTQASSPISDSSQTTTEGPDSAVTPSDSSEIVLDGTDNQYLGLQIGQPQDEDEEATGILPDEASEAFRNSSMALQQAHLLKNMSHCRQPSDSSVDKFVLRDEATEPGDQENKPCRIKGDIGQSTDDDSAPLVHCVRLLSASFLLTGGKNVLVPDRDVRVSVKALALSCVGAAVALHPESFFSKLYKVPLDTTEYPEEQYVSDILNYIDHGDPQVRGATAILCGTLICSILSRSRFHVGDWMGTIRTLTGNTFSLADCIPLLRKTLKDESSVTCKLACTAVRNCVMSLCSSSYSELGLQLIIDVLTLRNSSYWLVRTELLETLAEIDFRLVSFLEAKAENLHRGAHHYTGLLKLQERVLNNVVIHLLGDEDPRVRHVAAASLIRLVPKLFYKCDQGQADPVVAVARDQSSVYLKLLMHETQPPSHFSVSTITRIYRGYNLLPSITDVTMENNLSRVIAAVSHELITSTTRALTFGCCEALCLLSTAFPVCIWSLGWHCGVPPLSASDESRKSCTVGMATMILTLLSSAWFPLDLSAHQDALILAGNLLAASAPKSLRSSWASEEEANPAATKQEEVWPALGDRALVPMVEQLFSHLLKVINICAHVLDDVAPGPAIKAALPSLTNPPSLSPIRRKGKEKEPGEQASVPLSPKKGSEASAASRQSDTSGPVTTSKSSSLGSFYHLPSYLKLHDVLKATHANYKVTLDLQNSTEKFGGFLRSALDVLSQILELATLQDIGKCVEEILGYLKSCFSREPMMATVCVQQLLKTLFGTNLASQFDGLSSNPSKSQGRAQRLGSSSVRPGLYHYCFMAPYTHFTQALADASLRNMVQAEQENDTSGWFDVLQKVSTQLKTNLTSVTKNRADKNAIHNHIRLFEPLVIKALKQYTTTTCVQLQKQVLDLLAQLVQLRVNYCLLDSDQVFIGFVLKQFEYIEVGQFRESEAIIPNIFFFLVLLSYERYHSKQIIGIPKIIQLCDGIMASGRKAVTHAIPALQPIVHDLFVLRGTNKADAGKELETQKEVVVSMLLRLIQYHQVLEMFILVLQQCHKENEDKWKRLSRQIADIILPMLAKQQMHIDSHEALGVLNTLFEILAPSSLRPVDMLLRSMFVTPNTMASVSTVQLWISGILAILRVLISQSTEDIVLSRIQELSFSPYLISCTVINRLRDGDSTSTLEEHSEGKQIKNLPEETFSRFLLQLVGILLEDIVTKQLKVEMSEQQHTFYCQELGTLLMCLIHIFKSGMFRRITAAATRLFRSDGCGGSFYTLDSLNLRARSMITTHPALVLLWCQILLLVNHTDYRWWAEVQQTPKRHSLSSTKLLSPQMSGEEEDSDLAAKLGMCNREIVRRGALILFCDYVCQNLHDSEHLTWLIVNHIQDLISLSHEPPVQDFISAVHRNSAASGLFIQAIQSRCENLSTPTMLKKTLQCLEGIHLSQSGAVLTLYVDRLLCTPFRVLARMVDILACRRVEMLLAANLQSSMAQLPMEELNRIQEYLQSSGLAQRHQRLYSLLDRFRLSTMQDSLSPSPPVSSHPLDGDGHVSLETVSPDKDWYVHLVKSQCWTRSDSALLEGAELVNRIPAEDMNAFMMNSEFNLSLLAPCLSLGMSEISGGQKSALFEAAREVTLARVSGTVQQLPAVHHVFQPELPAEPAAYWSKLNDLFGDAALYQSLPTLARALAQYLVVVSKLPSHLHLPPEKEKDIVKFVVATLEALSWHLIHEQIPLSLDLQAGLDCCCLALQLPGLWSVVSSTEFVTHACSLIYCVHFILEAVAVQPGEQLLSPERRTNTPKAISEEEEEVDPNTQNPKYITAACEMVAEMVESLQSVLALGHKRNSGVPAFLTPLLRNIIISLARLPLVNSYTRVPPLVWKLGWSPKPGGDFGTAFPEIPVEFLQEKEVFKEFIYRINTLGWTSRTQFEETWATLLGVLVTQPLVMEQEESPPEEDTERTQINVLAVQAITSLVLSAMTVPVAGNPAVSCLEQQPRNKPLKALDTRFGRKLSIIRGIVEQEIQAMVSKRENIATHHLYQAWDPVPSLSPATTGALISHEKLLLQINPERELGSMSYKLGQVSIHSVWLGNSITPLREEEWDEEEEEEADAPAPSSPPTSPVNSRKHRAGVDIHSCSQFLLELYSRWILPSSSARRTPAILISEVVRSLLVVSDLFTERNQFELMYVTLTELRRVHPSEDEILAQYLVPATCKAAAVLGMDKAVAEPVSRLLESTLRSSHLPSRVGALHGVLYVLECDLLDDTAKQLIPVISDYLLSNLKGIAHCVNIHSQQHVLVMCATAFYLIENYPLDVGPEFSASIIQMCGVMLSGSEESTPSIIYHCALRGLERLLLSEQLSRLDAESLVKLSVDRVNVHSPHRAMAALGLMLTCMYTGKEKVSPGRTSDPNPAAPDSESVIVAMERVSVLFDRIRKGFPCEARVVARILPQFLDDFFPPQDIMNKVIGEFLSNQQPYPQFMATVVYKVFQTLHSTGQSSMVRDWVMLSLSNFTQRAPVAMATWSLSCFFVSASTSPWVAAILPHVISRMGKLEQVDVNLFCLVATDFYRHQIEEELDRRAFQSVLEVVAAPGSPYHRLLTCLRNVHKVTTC
Pf apPOL inh = Pf-apPOL inhibitors, biochemical, fluorescence | Plasmodium falciparum apicoplast DNA polymerase (apPOL) | Recombinant Pf-apPOL, molecular beacon fluorescence, 1.5 h | inhibition, % at 10 µM | actives 0.25% (n = 210,000) | AID 1794808, 2022
Hits are given with their value; 0 = inactive; - = no result given. Cut-off read from the data, not from the text of the source: active = inhibition above about 50%; inactive = the rest.

SMILES	mHTT-CaM PPI inh	Pf apPOL inh
CC1CCN(C(=O)CSc2nc3c(c(=O)n2-c2ccc(F)cc2)SCC3)CC1	0	0
COc1ccccc1N1CCN(Cc2ccc(Br)o2)CC1	0	85
CCN1CCC2(CC1)NC(=O)N(CC(=O)Nc1ccc(OC(F)(F)F)cc1)C2=O	0	0
CCc1ccccc1NC(=O)N1CCc2cn(CCOC)c3cccc(c23)C1	0	0
c1nc(N2CCNCC2)c2sc3nc(N4CCOCC4)c4c(c3c2n1)CCCC4	0	0
COc1ccc(N=C2NC(=O)S/C2=C\c2ccc(N(C)C)cc2)cc1	0	0
CC(C)C1C(=O)N(Cc2cn(CCC3OCCO3)nn2)CCS(=O)(=O)N1Cc1ccc(-c2cccc(N(C)C)c2)cc1 (centres undefined)	67.7	0
CCOc1ccccc1NC(NC(=O)c1ccco1)C(=O)c1ccc(Cl)cc1 (centres undefined)	0	0
CC(=O)N1N=C(c2ccccc2)CC1c1ccccc1[N+](=O)[O-] (centres undefined)	0	0
COc1cccc(/C=c2\sc3nc(-c4ccc(Cl)cc4)nn3c2=O)c1	0	0
CC(=O)Nc1ccc(S(=O)(=O)N(c2ccccc2C(F)(F)F)S(=O)(=O)c2ccc(NC(C)=O)cc2)cc1	-	0
CC(C)C(C(=O)O)N1C(=O)C(=Cc2ccco2)SC1=S (centres undefined)	0	0
Nc1ccc(Nc2ccc(N)cc2S(=O)(=O)O)cc1	97.5	-
O=C(CC1CCN(S(=O)(=O)c2cccs2)CC1)NCc1ccc(F)cc1	0	0
COc1ccc(NC(=O)C[C@H]2C(=O)N(Cc3cccnc3)C[C@@H]2Cc2ccccc2)cc1	0	0
Cc1cc(OC(=O)CC2CCCCC2)c([N+](=O)[O-])c(=O)[nH]1	0	0
CCc1ccccc1NC(=O)c1ccc(Cl)cc1Cl	0	0
O=C(c1ccc(Cl)c(Cl)c1)N1CCN(c2ccc(F)cc2[N+](=O)[O-])CC1	53	0
CN(C)CC1C(=O)N(c2ccccc2)N(c2ccccc2)C1=O	72	0
C=CSc1sc(Cl)c(N2CCCCCC2)c1[N+](=O)[O-]	0	0
O=C1[C@H](Cc2ccccc2)NC/C=C\C[C@H](c2ccc(Cl)cc2)N1Cc1ccc(Cl)cc1	99	0
C=CCn1c(SCC(=O)Nc2cc(C(F)(F)F)ccc2Cl)nnc1-c1ccco1	0	0
COc1ccc(C=C2Oc3c(ccc4c3CN(Cc3ccco3)CO4)C2=O)c(OC)c1	68	0
Cc1ccccc1C(=O)N1CCN(c2nc(CN3CCCC3)cs2)CC1	0	0
Cc1nnc(-c2ccccn2)[nH]c1=O	-	0
SMILES	mHTT-CaM PPI inh	Pf apPOL inh
COc1cc2c(cc1OC)C(COc1ccc(F)cc1)N(C(=O)Cc1ccc(F)cc1)CC2 (centres undefined)	61.0	0
C=CCSc1nnc2c(n1)OC(c1ccc(N(C)C)cc1)N(C(C)=O)c1ccccc1-2 (centres undefined)	64	0
N=c1oc2ccc(Br)cc2cc1-c1nc(-c2cc3ccccc3oc2=O)cs1	0	0
O=C(NCc1ccccc1)N1CCC2(CC1)Nc1cc(F)ccc1-n1cccc12	51	0
COc1ccc(NC(c2cccnc2)c2ccc3cccnc3c2O)cc1 (centres undefined)	99.0	0
CCC(C(=O)Nc1cccc(C)n1)c1ccccc1 (centres undefined)	0	0
CC(=O)N1CCc2sc(C(=O)N3CCN(c4cc(C)ccc4C)CC3)cc2C1	65	0
O=C(Nc1cccc2ncccc12)C(c1ccccc1)n1cccc1 (centres undefined)	78.0	0
CC1C(c2ccc(N(C)C)cc2)NC(c2ccc(N(C)C)cc2)C(C)C1O (centres undefined)	0	0
COc1ccc(N2CCN(CC(=O)c3ccc(F)cc3)CC2)cc1	0	0
COc1cccc(CC(=O)N2CCC(c3cnn(-c4cccc(F)c4)c3)CC2)c1	0	0
CCc1nnc(NC(=O)CSc2nnc(-c3ccco3)c(-c3ccco3)n2)s1	65.0	0
COc1ccc(OC)c(C2=NOC(C(=O)N(C)C3CCCCC3)C2)c1 (centres undefined)	0	0
O=C(Nc1ccccc1)c1cnn2c1CCCC2	0	0
O=C(Nc1cccc(F)c1)c1cc(S(=O)(=O)NCCc2ccccc2)ccc1F	0	0
Clc1ccc(C2CC(c3ccccc3)Nc3ncnn32)cc1 (centres undefined)	0	0
CCCCNC(=O)c1sc2ncn(CC(=O)Nc3cccc(C(F)(F)F)c3)c(=O)c2c1C	68.0	0
O=C1CSC(c2ccc([N+](=O)[O-])cc2)N1c1ccc(Oc2ccccc2)cc1 (centres undefined)	75.0	0
COC(=O)c1cccc(NC(=O)N2CCC3(CC2)Nc2cc(F)ccc2-n2cccc23)c1	53	0
Cn1nc(C(=O)NCc2ccccc2)c2c1CCN(C(=O)C1CCC1)C2	0	0
CN(C)c1ccc(C(CNC(=O)c2c(F)cccc2F)N2CCOCC2)cc1 (centres undefined)	0	0
COCCn1cnc2sc(C(=O)Nc3cccc(C(F)(F)F)c3)c(C)c2c1=O	0	0
COc1ccc(CNc2ccc3[nH]ncc3c2)cc1C	65	0
COc1cccc2cc(C(=O)Oc3c(C)ccc(C)c3C)c(=O)oc12	0	0
O=[N+]([O-])c1cccc(C2Nc3ccccc3-c3nc4ccccc4n32)c1 (centres undefined)	0	0
CC(=O)N1CCCC1c1nc2cc(-c3ccc(F)cc3F)ccc2o1 (centres undefined)	0	0
